In PubChem BioAssay AID1259349 (Broad Institute, 2017):
In all, about 17,000 compounds went through this assay and about 1,100 (6.5%) were called active.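 How the source made its calls: active means z-score of -3 or lower, meaning strong loss of probe binding signal; inactive means the rest.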 The full list was thinned out, with actives kept by preference.

What follows are compounds tested against Insulin-degrading enzyme (Homo sapiens) (UniProt P14735) (assay: exo-site inhibitors of human IDE, primary screen, biochemical, fluorescence anisotropy, probe displacement (AID 1259349;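 further: His-tagged human IDE residues 42-1019 made in E. coli with 30 nM FL-6b probe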)). Conditions: purified IDE, FL-6b probe fluorescence polarization; at 20 µM; hits give low values.
Insulin-degrading enzyme (Homo sapiens), sequence (P14735 42-1019 limits assumed): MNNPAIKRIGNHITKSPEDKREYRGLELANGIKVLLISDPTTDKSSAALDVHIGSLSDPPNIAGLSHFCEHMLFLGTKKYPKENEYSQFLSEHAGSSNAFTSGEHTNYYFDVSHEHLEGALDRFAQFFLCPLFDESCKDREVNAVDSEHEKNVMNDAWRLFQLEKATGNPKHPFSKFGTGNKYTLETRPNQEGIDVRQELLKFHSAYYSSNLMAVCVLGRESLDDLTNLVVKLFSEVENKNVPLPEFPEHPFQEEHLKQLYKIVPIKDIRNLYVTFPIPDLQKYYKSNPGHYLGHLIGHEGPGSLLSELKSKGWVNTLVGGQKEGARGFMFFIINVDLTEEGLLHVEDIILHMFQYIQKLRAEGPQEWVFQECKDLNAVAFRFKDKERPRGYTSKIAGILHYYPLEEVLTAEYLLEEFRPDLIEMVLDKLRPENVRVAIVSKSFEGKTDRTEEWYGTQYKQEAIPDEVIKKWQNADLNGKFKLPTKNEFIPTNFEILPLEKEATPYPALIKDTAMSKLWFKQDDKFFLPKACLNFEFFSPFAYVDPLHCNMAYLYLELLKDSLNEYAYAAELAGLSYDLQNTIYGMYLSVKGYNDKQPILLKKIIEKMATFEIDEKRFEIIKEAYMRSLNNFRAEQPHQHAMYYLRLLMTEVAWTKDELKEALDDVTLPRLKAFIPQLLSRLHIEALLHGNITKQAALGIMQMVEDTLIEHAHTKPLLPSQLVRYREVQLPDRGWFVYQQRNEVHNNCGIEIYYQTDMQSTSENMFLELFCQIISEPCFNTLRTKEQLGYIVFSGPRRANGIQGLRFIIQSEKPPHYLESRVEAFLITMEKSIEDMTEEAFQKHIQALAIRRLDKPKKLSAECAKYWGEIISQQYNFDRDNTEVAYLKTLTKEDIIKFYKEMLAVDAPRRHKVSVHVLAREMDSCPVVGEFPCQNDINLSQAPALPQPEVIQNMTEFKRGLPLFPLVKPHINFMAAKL
For `O=C(Cc1ccccn1)N1CCCCN2[C@@H](CO)[C@@H](c3ccc(C#Cc4ccccc4)cc3)[C@@H]2C1`, the z-score was -6.91 (active).
In the case of `COC(=O)[C@@H]1[C@@H](CO)[C@@H]2Cn3c(ccc(-c4cccc(C(=O)N(C)C)c4)c3=O)[C@H]1N2C(=O)NC(C)C`, the z-score is reported as -0.64 (inactive).
`O=C(Cc1ccccc1)N1CCCCN2[C@H](CO)[C@H](c3ccc(C#Cc4ccccc4)cc3)[C@H]2C1` was tested, and the z-score was -1.93 (inactive).
For `O=C(Cc1ccncc1)N1CCCCN2[C@@H](CO)[C@H](c3ccc(C#CC4(O)CCCC4)cc3)[C@@H]2C1`, the z-score was 1.31 (inactive).
`O=C(Cc1ccccn1)N1CCCCN2[C@H](C1)[C@H](c1ccc(-c3ccccc3F)cc1)[C@@H]2CO` was tested, and the z-score was -1.94 (inactive).
